The target in assay [1] is MAP/microtubule affinity-regulating kinase 3 (Homo sapiens) (UniProt P27448). The note with it: at 1 µM.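 Note: reported values are averaged percent inhibition of MARK3.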
Assay [2] has as its target T1, MAP/microtubule affinity-regulating kinase 4 (Homo sapiens) (UniProt Q96L34).
T1 sequence (whole entry): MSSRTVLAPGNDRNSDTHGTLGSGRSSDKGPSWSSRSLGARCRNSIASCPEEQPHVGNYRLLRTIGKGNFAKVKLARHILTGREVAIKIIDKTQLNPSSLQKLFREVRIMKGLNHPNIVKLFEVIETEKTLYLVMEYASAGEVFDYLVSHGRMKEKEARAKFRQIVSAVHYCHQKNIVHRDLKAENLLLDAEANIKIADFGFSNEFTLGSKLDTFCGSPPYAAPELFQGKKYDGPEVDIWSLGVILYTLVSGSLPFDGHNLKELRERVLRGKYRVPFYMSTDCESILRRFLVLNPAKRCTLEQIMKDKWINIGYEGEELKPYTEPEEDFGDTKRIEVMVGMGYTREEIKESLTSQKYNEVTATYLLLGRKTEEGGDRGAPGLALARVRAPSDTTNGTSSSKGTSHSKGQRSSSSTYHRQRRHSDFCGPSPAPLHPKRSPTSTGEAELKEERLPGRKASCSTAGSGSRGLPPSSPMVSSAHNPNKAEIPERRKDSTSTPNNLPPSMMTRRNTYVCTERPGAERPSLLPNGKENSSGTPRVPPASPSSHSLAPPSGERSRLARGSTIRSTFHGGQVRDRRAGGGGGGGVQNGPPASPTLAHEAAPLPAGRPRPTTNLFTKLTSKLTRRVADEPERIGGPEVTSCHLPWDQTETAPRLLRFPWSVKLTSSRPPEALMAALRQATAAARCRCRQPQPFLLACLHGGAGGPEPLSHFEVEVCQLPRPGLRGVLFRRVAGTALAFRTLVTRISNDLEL
The note with it: at 0.1 µM.

Assay [3] has as its target T1, MAP/microtubule affinity-regulating kinase 4 (Homo sapiens). The following applies: at 1 µM.
Assay [4] has as its target Maternal embryonic leucine zipper kinase (Homo sapiens) (UniProt Q14680). The following applies: at 0.1 µM.
Assay [5] shares this target. The note with it: at 1 µM.
The target of assay [6] is MAP kinase-interacting serine/threonine-protein kinase 1 (Homo sapiens) (UniProt Q9BUB5). The note with it: at 0.1 µM.
Sequence of MAP kinase-interacting serine/threonine-protein kinase 1 (Homo sapiens) (Q9BUB5 whole entry, looked up): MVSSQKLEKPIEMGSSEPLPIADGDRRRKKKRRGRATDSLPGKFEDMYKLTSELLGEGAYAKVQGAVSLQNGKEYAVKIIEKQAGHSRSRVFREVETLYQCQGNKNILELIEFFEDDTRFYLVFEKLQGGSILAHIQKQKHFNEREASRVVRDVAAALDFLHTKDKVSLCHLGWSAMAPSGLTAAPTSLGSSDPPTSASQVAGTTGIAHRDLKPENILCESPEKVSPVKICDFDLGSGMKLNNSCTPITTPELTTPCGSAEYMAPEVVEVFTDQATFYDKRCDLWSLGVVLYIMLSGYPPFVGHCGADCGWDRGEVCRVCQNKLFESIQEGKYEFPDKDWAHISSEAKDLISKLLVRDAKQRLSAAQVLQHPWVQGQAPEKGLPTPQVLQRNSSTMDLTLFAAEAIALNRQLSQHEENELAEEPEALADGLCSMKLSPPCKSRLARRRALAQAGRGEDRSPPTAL
Assay [7] shares this target. The note with it: at 1 µM.
Assay [8] addresses MAP kinase-interacting serine/threonine-protein kinase 2 (Homo sapiens) (UniProt Q9HBH9). The note with it: at 0.1 µM.
Assay [9] shares this target. The following applies: at 1 µM.
In assay [10] the target is Serine/threonine-protein kinase MARK2 (Homo sapiens) (UniProt Q7KZI7). The following applies: at 0.1 µM.
Sequence of Serine/threonine-protein kinase MARK2 (Homo sapiens) (Q7KZI7 whole entry): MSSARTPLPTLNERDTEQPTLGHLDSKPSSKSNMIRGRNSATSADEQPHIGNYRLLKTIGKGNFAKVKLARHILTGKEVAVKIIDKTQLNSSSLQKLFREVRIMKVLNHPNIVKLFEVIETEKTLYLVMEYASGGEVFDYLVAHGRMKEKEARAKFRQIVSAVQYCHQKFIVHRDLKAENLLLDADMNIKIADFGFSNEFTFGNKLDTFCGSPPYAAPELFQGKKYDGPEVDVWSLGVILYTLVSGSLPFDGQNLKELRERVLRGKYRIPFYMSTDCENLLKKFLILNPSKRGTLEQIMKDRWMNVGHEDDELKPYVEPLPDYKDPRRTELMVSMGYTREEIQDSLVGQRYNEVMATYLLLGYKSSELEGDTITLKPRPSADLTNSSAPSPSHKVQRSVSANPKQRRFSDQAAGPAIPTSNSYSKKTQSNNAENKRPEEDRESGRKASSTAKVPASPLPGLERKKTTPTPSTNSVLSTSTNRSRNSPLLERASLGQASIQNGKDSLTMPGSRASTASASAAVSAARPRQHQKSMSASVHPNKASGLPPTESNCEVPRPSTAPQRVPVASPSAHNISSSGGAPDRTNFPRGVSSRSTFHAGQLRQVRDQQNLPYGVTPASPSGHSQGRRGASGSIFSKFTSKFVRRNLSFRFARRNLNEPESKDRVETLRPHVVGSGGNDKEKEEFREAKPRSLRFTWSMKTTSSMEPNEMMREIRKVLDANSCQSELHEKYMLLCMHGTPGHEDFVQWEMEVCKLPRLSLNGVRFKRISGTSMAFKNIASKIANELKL
Assay [11] shares this target. The following applies: at 1 µM.
The target of assay [12] is PAS domain-containing serine/threonine-protein kinase (Homo sapiens) (UniProt Q96RG2). The following applies: at 0.1 µM.
Sequence of PAS domain-containing serine/threonine-protein kinase (Homo sapiens) (Q96RG2 whole entry, the tested form may be a part): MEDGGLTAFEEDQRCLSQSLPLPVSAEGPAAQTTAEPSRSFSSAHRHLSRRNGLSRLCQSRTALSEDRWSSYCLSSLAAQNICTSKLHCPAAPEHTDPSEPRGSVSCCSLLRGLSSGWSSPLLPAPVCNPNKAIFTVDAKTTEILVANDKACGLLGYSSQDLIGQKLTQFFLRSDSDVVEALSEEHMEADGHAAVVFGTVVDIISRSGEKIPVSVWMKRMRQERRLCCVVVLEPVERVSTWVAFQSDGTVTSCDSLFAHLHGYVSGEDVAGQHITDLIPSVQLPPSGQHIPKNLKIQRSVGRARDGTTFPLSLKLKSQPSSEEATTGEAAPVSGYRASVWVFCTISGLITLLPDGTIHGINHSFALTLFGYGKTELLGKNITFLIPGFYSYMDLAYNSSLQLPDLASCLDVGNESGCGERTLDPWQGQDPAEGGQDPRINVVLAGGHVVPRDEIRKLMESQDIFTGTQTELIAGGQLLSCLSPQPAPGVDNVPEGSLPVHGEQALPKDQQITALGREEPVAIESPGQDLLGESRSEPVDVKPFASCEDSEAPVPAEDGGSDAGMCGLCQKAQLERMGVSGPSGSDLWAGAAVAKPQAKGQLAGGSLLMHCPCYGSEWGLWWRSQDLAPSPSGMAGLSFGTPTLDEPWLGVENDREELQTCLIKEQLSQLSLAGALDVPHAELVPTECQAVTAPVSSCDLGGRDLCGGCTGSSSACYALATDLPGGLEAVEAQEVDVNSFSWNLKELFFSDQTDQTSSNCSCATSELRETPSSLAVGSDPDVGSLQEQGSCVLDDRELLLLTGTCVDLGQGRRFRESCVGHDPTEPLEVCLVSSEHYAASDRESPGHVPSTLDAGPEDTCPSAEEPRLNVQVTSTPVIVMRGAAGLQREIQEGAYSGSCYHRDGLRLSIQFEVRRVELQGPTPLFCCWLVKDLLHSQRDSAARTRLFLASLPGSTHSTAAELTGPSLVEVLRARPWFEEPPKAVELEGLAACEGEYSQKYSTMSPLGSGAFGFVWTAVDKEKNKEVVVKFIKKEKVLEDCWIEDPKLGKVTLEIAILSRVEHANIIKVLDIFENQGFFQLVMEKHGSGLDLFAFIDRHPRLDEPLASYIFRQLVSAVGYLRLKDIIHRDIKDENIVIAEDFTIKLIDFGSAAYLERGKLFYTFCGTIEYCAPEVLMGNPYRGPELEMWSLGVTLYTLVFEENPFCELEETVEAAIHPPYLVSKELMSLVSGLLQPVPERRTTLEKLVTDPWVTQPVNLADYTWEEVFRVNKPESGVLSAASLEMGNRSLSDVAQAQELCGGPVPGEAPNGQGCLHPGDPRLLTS
For assay [13] the target is unchanged. The following applies: at 1 µM.
Assay [14] addresses Phosphorylase b kinase gamma catalytic chain, skeletal muscle/heart isoform (Homo sapiens) (UniProt Q16816). The note with it: at 0.1 µM.
For assay [15] the target is unchanged. The following applies: at 1 µM.
For assay [16], the target named is T2, Phosphorylase b kinase gamma catalytic chain, liver/testis isoform (Homo sapiens) (UniProt P15735).
T2 sequence (whole entry): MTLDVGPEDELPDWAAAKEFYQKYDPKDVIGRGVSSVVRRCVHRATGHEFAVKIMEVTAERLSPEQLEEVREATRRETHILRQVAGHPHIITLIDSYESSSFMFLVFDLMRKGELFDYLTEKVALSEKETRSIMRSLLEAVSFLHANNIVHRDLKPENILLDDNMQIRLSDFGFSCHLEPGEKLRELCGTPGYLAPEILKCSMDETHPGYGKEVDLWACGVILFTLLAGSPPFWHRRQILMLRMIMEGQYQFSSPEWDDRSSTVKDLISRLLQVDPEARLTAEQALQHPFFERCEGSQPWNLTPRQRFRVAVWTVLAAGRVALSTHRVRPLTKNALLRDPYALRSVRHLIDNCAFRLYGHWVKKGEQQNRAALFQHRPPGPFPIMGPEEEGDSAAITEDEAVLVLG
The note with it: at 0.1 µM.

Assay [17] concerns the target T2, Phosphorylase b kinase gamma catalytic chain, liver/testis isoform (Homo sapiens). The following applies: at 1 µM.
Assay [18] concerns the target Serine/threonine-protein kinase pim-1 (Homo sapiens) (UniProt P11309). The following applies: at 0.1 µM.
Assay [19] has the same target. The following applies: at 1 µM.
For assay [20], the target named is Serine/threonine-protein kinase pim-2 (Homo sapiens) (UniProt Q9P1W9). The following applies: at 0.1 µM.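 Note: reported value is the mean percent inhibition of PIM2, measured in the GSK PKIS kinase inhibitor set screen.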
Sequence of Serine/threonine-protein kinase pim-2 (Homo sapiens) (Q9P1W9 whole entry, looked up): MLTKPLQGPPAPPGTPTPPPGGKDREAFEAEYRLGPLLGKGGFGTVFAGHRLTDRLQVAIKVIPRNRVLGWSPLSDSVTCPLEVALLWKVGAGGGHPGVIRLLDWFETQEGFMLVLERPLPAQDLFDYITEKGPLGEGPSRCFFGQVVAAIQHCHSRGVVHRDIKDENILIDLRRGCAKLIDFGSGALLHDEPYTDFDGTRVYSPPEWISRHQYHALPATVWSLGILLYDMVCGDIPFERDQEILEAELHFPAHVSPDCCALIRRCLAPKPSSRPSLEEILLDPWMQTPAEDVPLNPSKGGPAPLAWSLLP

Each structure is given as a SMILES string.

Sequence of MAP/microtubule affinity-regulating kinase 3 (Homo sapiens) (P27448 whole entry, looked up): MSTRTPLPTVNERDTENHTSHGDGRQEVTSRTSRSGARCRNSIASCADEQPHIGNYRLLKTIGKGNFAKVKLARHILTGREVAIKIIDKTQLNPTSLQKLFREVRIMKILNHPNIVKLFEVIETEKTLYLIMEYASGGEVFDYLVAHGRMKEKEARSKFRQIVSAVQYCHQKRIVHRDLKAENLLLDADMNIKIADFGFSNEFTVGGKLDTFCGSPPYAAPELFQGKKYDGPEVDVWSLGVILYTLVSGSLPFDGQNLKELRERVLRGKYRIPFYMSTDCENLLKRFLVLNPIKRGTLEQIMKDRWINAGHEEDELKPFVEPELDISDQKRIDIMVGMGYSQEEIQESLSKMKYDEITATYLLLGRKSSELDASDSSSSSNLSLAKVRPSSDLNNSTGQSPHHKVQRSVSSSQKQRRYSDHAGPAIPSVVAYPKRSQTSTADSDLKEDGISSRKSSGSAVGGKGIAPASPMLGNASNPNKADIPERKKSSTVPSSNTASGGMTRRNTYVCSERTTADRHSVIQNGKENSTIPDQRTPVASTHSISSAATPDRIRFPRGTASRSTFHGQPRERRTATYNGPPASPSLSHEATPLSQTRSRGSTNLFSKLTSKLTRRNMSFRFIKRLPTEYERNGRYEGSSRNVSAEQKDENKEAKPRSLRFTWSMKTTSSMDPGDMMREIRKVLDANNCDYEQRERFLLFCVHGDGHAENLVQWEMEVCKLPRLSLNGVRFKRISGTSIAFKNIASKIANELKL
Sequence of Maternal embryonic leucine zipper kinase (Homo sapiens) (Q14680 whole entry, looked up): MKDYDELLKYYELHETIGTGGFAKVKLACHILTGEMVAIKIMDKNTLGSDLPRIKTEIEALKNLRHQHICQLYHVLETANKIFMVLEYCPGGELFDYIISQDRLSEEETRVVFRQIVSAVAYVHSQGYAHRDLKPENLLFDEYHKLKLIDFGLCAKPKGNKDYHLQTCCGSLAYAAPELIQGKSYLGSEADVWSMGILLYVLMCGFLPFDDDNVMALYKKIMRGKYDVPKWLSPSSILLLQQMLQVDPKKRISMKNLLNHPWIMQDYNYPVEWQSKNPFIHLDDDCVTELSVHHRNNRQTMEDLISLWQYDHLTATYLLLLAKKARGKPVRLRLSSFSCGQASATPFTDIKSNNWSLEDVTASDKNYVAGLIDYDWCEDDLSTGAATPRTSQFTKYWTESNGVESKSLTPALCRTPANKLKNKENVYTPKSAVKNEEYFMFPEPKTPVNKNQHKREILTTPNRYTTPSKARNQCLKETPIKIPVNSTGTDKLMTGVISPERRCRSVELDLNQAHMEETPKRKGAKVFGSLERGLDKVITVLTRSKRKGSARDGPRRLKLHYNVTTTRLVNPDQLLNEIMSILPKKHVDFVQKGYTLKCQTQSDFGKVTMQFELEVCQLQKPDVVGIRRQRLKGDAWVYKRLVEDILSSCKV
Sequence of Serine/threonine-protein kinase pim-1 (Homo sapiens) (P11309 whole entry, looked up): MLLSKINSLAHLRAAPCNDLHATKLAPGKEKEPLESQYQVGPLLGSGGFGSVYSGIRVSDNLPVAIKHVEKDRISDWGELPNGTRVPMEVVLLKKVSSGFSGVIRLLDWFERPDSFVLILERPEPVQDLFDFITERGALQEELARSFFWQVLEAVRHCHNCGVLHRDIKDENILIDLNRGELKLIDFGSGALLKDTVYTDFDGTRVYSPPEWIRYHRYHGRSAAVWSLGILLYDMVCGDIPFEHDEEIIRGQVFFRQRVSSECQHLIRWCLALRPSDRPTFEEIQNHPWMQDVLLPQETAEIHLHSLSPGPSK
Sequence of Phosphorylase b kinase gamma catalytic chain, skeletal muscle/heart isoform (Homo sapiens) (Q16816 whole entry, looked up, canonical isoform): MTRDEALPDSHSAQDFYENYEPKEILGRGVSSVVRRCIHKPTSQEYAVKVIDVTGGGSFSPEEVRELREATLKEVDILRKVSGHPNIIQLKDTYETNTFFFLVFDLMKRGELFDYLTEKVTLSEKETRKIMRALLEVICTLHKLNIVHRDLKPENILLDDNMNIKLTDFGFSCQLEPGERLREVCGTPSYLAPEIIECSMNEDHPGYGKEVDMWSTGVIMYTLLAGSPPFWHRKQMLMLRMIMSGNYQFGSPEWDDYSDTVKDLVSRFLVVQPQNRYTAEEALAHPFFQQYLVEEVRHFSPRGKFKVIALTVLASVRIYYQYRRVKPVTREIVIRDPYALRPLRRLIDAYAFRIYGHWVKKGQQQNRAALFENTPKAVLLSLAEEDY

As a reminder, the inhibition is the drop in the measured response relative to a control, in per cent. In the case of `CCn1c(-c2nonc2N)nc2ccccc21`, the inhibition came to 22.2% in assay [1]; 1.04% in [2]; 2.84% in [3]; 1.29% in assay [4]; 7.45% in assay [5]; 1.93% in [6]. In addition, the inhibition in assay [7] was 8.64%; in assay [8], 0.78%; in [9] it was 14.7%; in assay [10] it was -0.05%; in [11], 2.79%; in [12], 1.01%. Besides, the inhibition was 0.51% in [13]; 2.03% in assay [14]; 2.71% in assay [15]; 3.71% in assay [16]; 0.96% in [17]; 0.21% in [18]. Moreover, the inhibition in assay [19] is 4.54%; in assay [20], -0.12%.

On to `CN1CCC(n2cnc(-c3ccc(F)cc3)c2-c2ccnc(Nc3ccccc3)n2)CC1`, for which the inhibition in assay [1] came to 2.89%; in assay [2], 0.39%; in [3], 0.51%; in [4], 1.63%; in [5], 3.22%; in assay [6], 1.8%. The inhibition was 11.4% in assay [7]; 1.79% in [8]; 4.18% in assay [9]; 0.89% in assay [10]; -0.33% in assay [11]; -0.38% in [12]. For the same molecule, the inhibition in assay [13] was 2.19%; in assay [14], 3.44%; in assay [15], 4.79%; in assay [16], 3.49%; in assay [17], 2.68%; in [18], 0.38%. For the same molecule, the inhibition in assay [19] was 2.62%; in assay [20] it was -0.56%.

Consider `CNC(=O)c1cc(-c2ccc(F)cc2)cc(-c2ccc(S(=O)(=O)N3CCCC3)cc2)c1N`, for which the inhibition in [1] came to 2.91%; in [2], 0.61%; in assay [3], 1.19%; in assay [4], 4.19%; in assay [5], 3.17%; in assay [6], 0.63%. In addition, the inhibition in [7] was 0.76%; in [8] it was -0.84%; in assay [9], -0.59%; in [10] it was 2.35%; in assay [11], 1.52%; in assay [12], 0.47%. The inhibition in assay [13] was -0.16%; in assay [14] it was 2.9%; in [15], 4.24%; in [16], 3.8%; in assay [17] it was 3.18%; in assay [18] it was 0.06%. Also, the inhibition is 0.44% in assay [19] and -0.39% in [20].

Regarding `COC(=O)c1sc(-n2cnc3cc(OC)c(OC)cc32)cc1OCc1ccccc1C(F)(F)F`, the inhibition in [1] was determined as 3.04%; in assay [2], 2.41%; in assay [3], 4.85%; in assay [4], 4.31%; in assay [5], 12.6%; in [6], 3.55%. Moreover, the inhibition is 3.3% in assay [7]; 0.22% in assay [8]; -0.04% in assay [9]; -1.89% in assay [10]; 2.26% in assay [11]; -1.52% in [12]. In addition, the inhibition in assay [13] is -2.77%; in assay [14], 4.45%; in [15] it was 5.4%; in assay [16], 4.03%; in assay [17], 0.9%; in assay [18], 0.49%. Also, the figures for the inhibition in assay [19] and in assay [20] were 1% and 0.49%, respectively.

Turning to `Nc1nc(-c2ccc(F)cc2)c(-c2ccc3ncccc3n2)s1`, the inhibition is 3.12% in assay [1]; 2.07% in [2]; 2.43% in [3]; 4.85% in assay [4]; 22.3% in assay [5]; 4.39% in assay [6]. Also, the inhibition amounted to 8.56% in [7]; 1.91% in [8]; 5.26% in assay [9]; 0.92% in assay [10]; 0.96% in assay [11]; 0.84% in [12]. Further, the inhibition in assay [13] is -0.64%; in assay [14] it was 4.41%; in assay [15] it was 7.81%; in assay [16], 6.3%; in assay [17], 5.79%; in assay [18], 0.35%. The values for the inhibition in assay [19] and in assay [20] were 2.38% and 0.17%, respectively.

For `CCNC(=O)O[C@H]1CN[C@H](C#Cc2cc3ncnc(Nc4ccc(OCc5cccc(F)c5)c(Cl)c4)c3s2)C1`, the inhibition was determined as 2.72% in [1]; 0.88% in assay [2]; 1.97% in assay [3]; 4.18% in [4]; 4.99% in [5]; 2.75% in [6]. Also, the inhibition in assay [7] is 4.73%; in assay [8] it was 0.73%; in [9], 5.72%; in assay [10], -0.45%; in assay [11] it was 2.03%; in assay [12], 0.27%. Further, the inhibition in [13] was -1.53%; in assay [14] it was 0.81%; in assay [15], 0.44%; in assay [16], 3.66%; in [17], 0.88%; in assay [18], 0.78%. Besides, the figures for the inhibition in [19] and in assay [20] were 0.26% and -0.1%, respectively.

For the molecule `CCOc1ccc2c(-c3ccnc(Nc4cccc(C(F)(F)F)c4)n3)cnn2n1`, the inhibition turned out to be 0.96% in assay [1]; 1.1% in assay [2]; 1.8% in [3]; 1.46% in [4]; 3.63% in [5]; 2.65% in [6]. The inhibition in assay [7] was 4.31%; in assay [8], -0.81%; in assay [9], 3.49%; in [10] it was 0.02%; in assay [11] it was 0.82%; in [12], 0.62%. Further, the inhibition in assay [13] is 0.46%; in assay [14], 2.65%; in assay [15], 6.48%; in [16] it was 3.64%; in assay [17], 3.92%; in assay [18], -1.05%. For the same molecule, the results for the inhibition in [19] and in [20] were -1.35% and 0.55%, respectively.

The values above are taken from ChEMBL document CHEMBL1961873, “Compounds: GSK PKIS; Assays: Nanosyn kinase panel” (2012).
